Where “and” joins values, the source holds several entries; their conditions need not be identical. Equal values may be shown once. Results filed as inconclusive are left out. Calls of active or inactive are those of the source. Calls come from the whole dose curve; as a rule, active = well fitted inhibition curve with a large enough effect in the main read-out, with a control signal flat; inconclusive = small, poorly fitted or top-dose-only effect, or a change in a side signal; inactive = flat fitted curve, though single readings scatter.
The compounds below were run against Neuropeptide S receptor (Homo sapiens) (UniProt Q6W5P4) (assay: Confirmation Concentration-Response Assay for Antagonists of the Neuropeptide S Receptor: cAMP Signal Transduction). Conditions: CHO-NPSR cells, cAMP TR-FRET, antagonist mode; series mostly up to 22.3 µM.
Chain of Neuropeptide S receptor (Homo sapiens) (Q6W5P4 whole entry, looked up): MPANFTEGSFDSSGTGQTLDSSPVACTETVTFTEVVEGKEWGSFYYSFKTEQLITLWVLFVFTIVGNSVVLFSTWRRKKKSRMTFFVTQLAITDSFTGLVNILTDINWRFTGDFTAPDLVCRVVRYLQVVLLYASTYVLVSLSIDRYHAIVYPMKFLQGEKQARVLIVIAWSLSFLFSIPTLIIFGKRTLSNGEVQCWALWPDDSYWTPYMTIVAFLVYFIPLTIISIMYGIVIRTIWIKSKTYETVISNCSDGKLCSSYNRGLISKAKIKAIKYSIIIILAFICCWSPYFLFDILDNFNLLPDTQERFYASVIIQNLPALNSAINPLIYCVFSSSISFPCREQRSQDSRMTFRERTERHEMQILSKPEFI
Procedure, shortened: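 LANCE TR-FRET cAMP read-out: 665/620 nm emission ratio, with the 620 nm donor channel also reported, after 2 h RT detection. Stably transfected CHO-NPSR cells got compound titrations and 100 nM NPS in stimulation reagent for 60 min at 37C. IC50 came from Hill fits.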
Potency is the fitted concentration of half-maximal effect.

Potency, inactive:
Nc1ccc(-c2nc3c(Cl)cc(N)cc3[nH]2)cc1
COc1ccccc1-c1nnc(SC2CCc3ccccc3NC2=O)s1 (stereo not drawn)
COCCCn1c(SCc2cc(=O)[nH]c3ccccc23)nnc1-c1ccco1
O=C(CSc1cccc[n+]1[O-])Nc1ccccc1Oc1ccccc1
COc1ccc(CCNC(=O)CC(c2ccccc2)c2cccc(C)c2O)cc1OC (stereo not drawn)
CCOc1ccc(N2C(=O)CC(NCCc3ccncc3)C2=O)cc1 (stereo not drawn)
O=C(NCCCN1CCOCC1)c1cc2c(=O)[nH]c3ccccc3c2s1
O=C(Nc1nccs1)C1CCCN1S(=O)(=O)c1ccc(Cl)cc1 (stereo not drawn)
Cc1cccc(-c2nnc(SCc3cc(=O)[nH]c4ccccc34)n2C)c1
C=CCn1c(SCCN2C(=O)c3ccccc3C2=O)nc2scc(-c3ccccc3)c2c1=O
Cc1cccc(N2CCN(C(=O)c3ccc(CNc4c(N5CCC(C)CC5)c(=O)c4=O)cc3)CC2)c1C
CCOc1ccccc1NC1=CC(=O)CC(c2ccccc2)C1 (stereo not drawn)
Cc1ccc(S(=O)(=O)Nc2cccc3ncccc23)s1
CCC(C)(C)NC(=O)Cc1ccc(C)cc1
N#CC(C#N)=c1ccc2c(c1)NC1(CCCCC1)N=2
O=c1cc(CNCCCO)c2ccccc2[nH]1
Cc1cc(OCC(=O)c2ccc(Br)cc2)ccc1N1C(=O)CCC1=O
O=[N+]([O-])c1ccc(N=Nc2ccc(O)cc2O)cc1
Cc1nn(C)cc1/C=N/NC(=S)Nc1ccccc1
CCn1cc(C(=O)NCC2CCCO2)c(=O)c2cc(S(=O)(=O)N3CCCCCC3)ccc21 (stereo not drawn)
COc1ccc(N(CC(=O)Nc2cccc(SC)c2)S(C)(=O)=O)cc1Cl
Nn1c(COc2ccccc2)nnc1SCc1cc(=O)[nH]c2ccccc12
CCSc1nc2c(c(=O)n1Cc1ccccc1)SC(C)C2 (stereo not drawn)
C(=C\c1ccccc1)/C=N/N1CCN(c2ccccn2)CC1
c1ccc(CSC2=NNC(c3ccccn3)S2)cc1 (stereo not drawn)
Cc1nc(NC(=S)Nc2ccccc2)sc1C
CC1CCCc2sc3nc(N4CCN(CCO)CC4)n4ncnc4c3c21 (stereo not drawn)

Potency, active:
O=S1(=O)Nc2c(ccc3cccnc23)-c2ccccc21 4.47 µM
COc1ccc(-c2cc(N)n(S(=O)(=O)c3c(F)c(F)c(F)c(F)c3F)n2)cc1OC 7.08 µM
C=C1C(=O)C=C2CN(C(=O)c3ccccc3)[C@@](Cc3ccc(F)cc3)(C(=O)OC)[C@@H]12 3.98 µM
COc1ccccc1C1c2c(ncn(-c3ccccc3)c2=N)Oc2ccc3ccccc3c21 (stereo not drawn) 17.8 µM
O=C(/C=C/c1ccco1)NC(=S)Nc1nc(-c2ccc3ccccc3c2)cs1 3.98 µM
COc1cccc(C2c3c(ncn(CCCN4CCOCC4)c3=N)Oc3ccc4ccccc4c32)c1 (stereo not drawn) 14.1 µM
N#CC1=C(NC=NCc2ccccc2)Oc2ccc3ccccc3c2C1c1ccccc1 (stereo not drawn) 1.58 µM
O=C(COC(=O)c1ccccc1C(=O)c1ccc(Cl)c([N+](=O)[O-])c1)NC1CCCCCC1 4.47 µM and 8.91 µM
N=c1c2c(ncn1-c1ccccc1)Oc1ccc3ccccc3c1C2c1ccc2c(c1)OCCO2 (stereo not drawn) 1.41 µM
C/C(=N\Nc1ncc(Cl)cc1Cl)c1ccccn1 5.62 µM
Nc1ncnc2c1C(c1ccccc1)c1c(ccc3ccccc13)O2 (stereo not drawn) 1 µM
